Assay [1] is described as follows: inhibitors of TNFa-induced NFkB p65 translocation, primary screen, imaging, HUVEC, MLSMR starter and 10KST1 sets (AID 438;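 active = inhibition above 20% together with a positive visual image hit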;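 note: compound added about 3h40 before a 20 min TNFalpha stimulation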;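 for inhibition: signal is the nuclear over cytoplasmic p65 intensity ratio per well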). Conditions: HUVEC TNFa-induced p65 nuclear translocation; cell count: measured here: nuclei count (cytotoxicity indicator), at 2.08 µM; inhibition: at 2 µM, stronger effect = higher value, 0% TNFa-plus-vehicle, 100% no-TNFa wells.
Assay [2] can be described thus: inhibitors of mutant huntingtin aggregation, primary screen, imaging, exon1htt(103Q)mCFP cells, high-content imaging (AID 483;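 active = visual image review flags a hit and inhibition of aggregation exceeds 20%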;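 note: compound exposure lasted 3 days before fixation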;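 for nuclei count: percent of the per-plate median nuclei count of sample wells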). The settings on record: exon1htt(103Q)mCFP cell line, aggregate imaging, at 2 µM; inhibition of aggregation: stronger effect = higher value; nuclei count: measured here: cell count, toxicity.
Assay [3] in a line: inhibitors of E-selectin induction by TNFa, primary screen, imaging, HUVEC, immunofluorescence, MLSMR starter and 10KST1 sets (AID 487;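 active = visually confirmed hit in the image check and inhibition above 20%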;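 for inhibition: signal is fraction of cell area covered by stained E-selectin grains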;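 for nuclei count: 100% = median nuclei count of all wells on the same plate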). The settings on record: HUVEC TNFalpha-induced E-selectin immunofluorescence imaging, at 2 µM; inhibition: stronger effect = higher value; nuclei count: measured here: cell number, toxicity.
A short description of assay [4]: DUSP6 inhibitors restoring Erk phosphorylation by chemical complementation, primary imaging in DUSP6-transfected HeLa (AID 609;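 active = compounds giving at least 50% inhibition in the cell-based MKP-3 phosphatase rescue imaging test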;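 for inhibition: phospho-Erk level distribution per well compared with pooled transfected vehicle control wells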). Conditions: HeLa MKP-3 transfected, phospho-Erk imaging KS statistic, at 10 µM, cells stimulated with TPA for 15 min.
The target of assay [5] is Dual specificity protein phosphatase 6 (Homo sapiens) (UniProt Q16828). The assay is described as above. Conditions: HeLa MKP-3 transfected, phospho-Erk imaging KS statistic; at 10 µM; stronger effect = higher value; cells stimulated with TPA for 15 min.
For assay [6], the target named is Voltage-gated potassium channel subunit beta-2 (Rattus norvegicus) (UniProt P62483). Kind of assay: KvBeta enzyme negative modulators, primary screen, biochemical, NADPH fluorescence (AID 622;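 active = fluorescence slope higher than the sample average by over 3 SD, cut at about -0.22 in these data, passing the limit was not always enough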;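 note: slope of raw intensity against log time taken from 70 to 1610 s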). Conditions: recombinant KvBeta, 4-cyanobenzaldehyde reduction, at 10 µM, stronger effect = higher value.
Assay [7] has the same target. Kind of assay: KvBeta positive modulators, primary screen, biochemical, NADPH fluorescence (AID 623;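 active = NADPH fluorescence slope more negative than the mean of all samples by about 3 SD, 99.7% confidence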;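 note: fluorescence intensity change per second fitted from 20 to 320 s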). Conditions: Recombinant KvBeta, NADPH fluorescence decrease slope, 10 min; at 10 µM; stronger effect = lower value.
The target in assay [8] is Alpha-2C adrenergic receptor (Homo sapiens) (UniProt P18825). Kind of assay: modulators of alpha2C/GIRK thallium flux, primary screen, cell-based, HEK293 alpha2C/GIRK1/2 (AID 624;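 active = fluorescence slope after compound addition differing from the mean of all screened samples at 99.7% confidence, in either direction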;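 note: slope of fluorescence ratio to pre-addition baseline per second over 15 to 24 s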). Conditions: thallium flux BTC fluorescence, at 10 µM, actives lie on both sides.
In assay [9] the target is Muscarinic acetylcholine receptor M4 (Homo sapiens) (UniProt P08173). As to the kind of experiment: compounds altering M4/GIRK thallium flux, either direction, primary screen, M4 allosteric agonist project, cell-based, HEK293 M4/GIRK, BTC-AM (AID 625;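 active = fluorescence slope after compound addition differing from the mean of all tested samples at 99.7% confidence, mostly higher but some lower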;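 note: thallium influx through GIRK channels coupled to M4 in HEK293 cells with BTC-AM dye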). The settings on record: at 10 µM, actives lie on both sides.
Assay [10] in a line: inhibitors of larval lipid processing in zebrafish, primary screen, whole organism, PED6 fluorescence, gall bladder and intestine (AID 686;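 active = a full or partial loss of lipid-probe fluorescence in the fish gall bladder, intestine or both, judged by eye; inactive = no fluorescence loss, or compound toxic to the fish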;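 note: larvae 5 to 7 days old with five fish per well; signal comes from phospholipase A2 cleavage of quenched PED6 carried via bile; overnight exposure to compound and PED6 before scoring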). The settings on record: Zebrafish larvae PED6 lipid processing, fluorescence scoring; screened at 20 µM (by protocol).
A short description of assay [11]: inhibitors of Chlamydomonas gravitaxis, primary screen, whole organism, Chlamydomonas reinhardtii, WT vs cilia-less mutant, absorbance, 96-well (AID 463189).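 Note: 0% = wild type cc124 cells in DMSO and 100% = ciliumless bld1 mutant cells.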 The settings on record: OD600 absorbance, 2 days, at 10 µM, stronger effect = higher value.
A short description of assay [12]: inhibitors of Sendai virus-induced IRF3 signaling, primary screen, TLR/RLR signaling modifier project, cell-based, Sendai virus stimulus, luciferase, 10K MLSCN set (AID 602276;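 active = inhibition at or above 50% at 10 µM; inactive = inhibition below 50%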;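 note: firefly luciferase from ISG56 promoter only with Renilla not read in this screen; 0% = Sendai virus plus DMSO and 100% = medium plus DMSO without virus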). Conditions: HEK293 RL24 IRF3 luciferase reporter, at 10 µM, stronger effect = higher value. (In general: Reporter assays use an easily measured gene product as a stand-in for the process of interest.)

Assay [13] in a line: inhibitors of poly I:C-induced TLR3 signaling, primary screen, cell-based, poly I:C stimulus, luciferase, 10K MLSCN set (AID 602277;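 active = inhibition of the reporter signal at or above 50%; inactive = inhibition below 50%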). The settings on record: HEK293-TLR3 RL24 IRF3 luciferase reporter, at 10 µM, stronger effect = higher value.
Setting [14] is: measured here: cell density z-score.
[15] abbreviates: measured here: nuclear c-Myc green intensity z-score.
[16] abbreviates: measured here: nuclear pErk red intensity z-score, stronger effect = higher value.

Where “and” joins values, the source holds several entries; their conditions need not be identical. Identical values can stand only once. Calls of active or inactive are those of the source.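 Rule for the calls, unless noted: active = inhibition at or above 50% relative to wild type and mutant plate controls; inactive = inhibition below 50%.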

The record followed here is PubChem BioAssay.

By inhibition is commonly meant the change of the read-out against control, counted positive when it falls.

Chain of Muscarinic acetylcholine receptor M4 (Homo sapiens) (P08173 whole entry, looked up): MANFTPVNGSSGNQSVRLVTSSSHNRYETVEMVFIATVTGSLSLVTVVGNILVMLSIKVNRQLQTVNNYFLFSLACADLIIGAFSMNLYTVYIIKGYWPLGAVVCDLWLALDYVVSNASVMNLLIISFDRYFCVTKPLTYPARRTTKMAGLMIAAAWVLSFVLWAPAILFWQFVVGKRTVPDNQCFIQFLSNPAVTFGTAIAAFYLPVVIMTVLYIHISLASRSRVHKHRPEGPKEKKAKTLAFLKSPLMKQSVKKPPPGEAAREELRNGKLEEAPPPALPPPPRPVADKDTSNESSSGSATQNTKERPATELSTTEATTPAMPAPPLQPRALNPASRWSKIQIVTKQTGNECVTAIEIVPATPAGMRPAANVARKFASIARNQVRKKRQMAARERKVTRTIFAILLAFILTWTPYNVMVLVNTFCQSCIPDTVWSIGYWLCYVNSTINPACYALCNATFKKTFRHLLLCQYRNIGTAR
Chain of Dual specificity protein phosphatase 6 (Homo sapiens) (Q16828 whole entry, looked up): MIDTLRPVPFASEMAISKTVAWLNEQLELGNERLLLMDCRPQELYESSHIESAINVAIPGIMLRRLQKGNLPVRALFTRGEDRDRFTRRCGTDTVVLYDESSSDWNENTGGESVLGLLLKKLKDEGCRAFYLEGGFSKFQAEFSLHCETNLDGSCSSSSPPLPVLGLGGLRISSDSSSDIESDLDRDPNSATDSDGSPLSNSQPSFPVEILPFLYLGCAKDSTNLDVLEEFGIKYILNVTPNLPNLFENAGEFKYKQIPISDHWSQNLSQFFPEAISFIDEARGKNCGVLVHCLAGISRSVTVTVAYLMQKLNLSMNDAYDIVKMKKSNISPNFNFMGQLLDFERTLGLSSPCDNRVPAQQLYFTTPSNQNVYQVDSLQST
Chain of Voltage-gated potassium channel subunit beta-2 (Rattus norvegicus) (P62483 whole entry, looked up): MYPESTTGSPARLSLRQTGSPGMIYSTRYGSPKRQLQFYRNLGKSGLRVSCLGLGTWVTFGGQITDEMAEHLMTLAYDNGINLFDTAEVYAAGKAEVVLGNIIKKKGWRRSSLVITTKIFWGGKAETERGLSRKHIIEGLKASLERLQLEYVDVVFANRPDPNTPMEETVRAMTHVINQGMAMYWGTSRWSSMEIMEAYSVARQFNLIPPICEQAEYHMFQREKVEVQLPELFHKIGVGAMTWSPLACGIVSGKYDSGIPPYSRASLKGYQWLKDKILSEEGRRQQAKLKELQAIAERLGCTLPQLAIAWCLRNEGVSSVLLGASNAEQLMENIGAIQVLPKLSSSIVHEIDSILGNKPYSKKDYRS
Chain of Alpha-2C adrenergic receptor (Homo sapiens) (P18825 whole entry, looked up): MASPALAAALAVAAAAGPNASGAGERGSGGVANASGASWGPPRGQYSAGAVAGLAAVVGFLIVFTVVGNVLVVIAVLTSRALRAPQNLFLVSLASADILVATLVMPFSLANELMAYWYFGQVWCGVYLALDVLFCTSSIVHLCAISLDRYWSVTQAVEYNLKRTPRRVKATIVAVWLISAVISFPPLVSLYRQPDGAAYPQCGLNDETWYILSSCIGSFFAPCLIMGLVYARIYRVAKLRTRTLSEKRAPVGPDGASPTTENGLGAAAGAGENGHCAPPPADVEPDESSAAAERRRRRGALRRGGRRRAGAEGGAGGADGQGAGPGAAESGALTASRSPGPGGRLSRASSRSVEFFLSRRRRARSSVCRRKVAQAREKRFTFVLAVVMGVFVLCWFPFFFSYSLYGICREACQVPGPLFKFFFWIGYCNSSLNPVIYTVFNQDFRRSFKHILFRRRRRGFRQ

Turning to `COc1cccc(NC(=O)CC2SC(=Nc3ccccc3)NC2=O)c1` (stereo not given), the cell count in [1] amounted to 593. In addition, the inhibition in assay [1] is 2.2% (inactive); in assay [3], -29.5% (inactive); in [5], 9.91% (inactive); in assay [11], 32.2% (inactive); in assay [12], -8.37% (inactive); in assay [13], 97.6% (active). In addition, the inhibition of aggregation in assay [2] was 32.9% (inactive). In addition, the nuclei count worked out at 84.1% in assay [2] and 132% in [3]. Also, the z-score in [4] (setting [14]) was -0.312; in assay [4] (setting [15]), -0.394; in assay [4] (setting [16]) it was 0.335. The fluorescence slope in [6] was -0.37 (inactive); in assay [9], 0.00596 (inactive). Further, the NADPH fluorescence slope in assay [7] is -1.5e-05 (inactive). For the same compound, in assay [8], the slope was 0.00453 (inactive). The call in assay [10] was inactive.
`CC1(C)Cc2c(c(-c3ccccc3)nc(N3CCCC3)c2C(N)=O)CO1`: in assay [1], the cell count was determined as 496. Also, the inhibition in assay [1] is -6% (inactive); in assay [3] it was -130% (inactive); in assay [5], -6.59% (inactive); in assay [11], -0.193% (inactive); in [12], 16.5% (inactive); in assay [13] it was 21.4% (inactive). In addition, the inhibition of aggregation in assay [2] was 15.7% (inactive). Besides, the values for the nuclei count in assay [2] and in [3] were 102% and 142%, respectively. The z-score is -1.1 in [4] (setting [14]), 1.34 in assay [4] (setting [15]) and -0.38 in assay [4] (setting [16]). In addition, the fluorescence slope in assay [6] was -0.473 (inactive); in assay [9], 0.00451 (inactive). In addition, in assay [7], the NADPH fluorescence slope is -0.000128 (inactive). In assay [8], the slope is 0.0059 (inactive). For the same compound, in [10], the outcome was “inactive; toxic”.
Take `CC(C)OC(=O)C(C)(C)Oc1ccc(C(=O)c2ccc(Cl)cc2)cc1`: the cell count in [1] worked out at 484. Besides, the inhibition is -9% (inactive) in [1]; -10.1% (inactive) in assay [3]; -8.38% (inactive) in [5]; -3.15% (inactive) and 23.4% (inactive) in [11]; -6.93% (inactive) in assay [12]; 18.9% (inactive) in assay [13]. Moreover, the inhibition of aggregation in [2] is 28.8% (inactive). In addition, the nuclei count in assay [2] turned out to be 89.5%; in assay [3] it was 97.2%. The z-score in assay [4] (setting [14]) was 0.497; in assay [4] (setting [15]), -1.12; in [4] (setting [16]), 0.95. Besides, the fluorescence slope in [6] was -0.446 (inactive). The NADPH fluorescence slope in assay [7] was 1.6e-05 (inactive). The slope in assay [8] was 0.00465 (inactive).
As for `Cc1ccc(SCc2[nH]nc3c2C(c2ccc(C)o2)C(C#N)=C(N)O3)cc1` (stereo not given), the cell count in assay [1] turned out to be 571. In addition, the inhibition in [1] is -2.5% (inactive); in assay [3], -2.7% (inactive); in assay [5], 24% (inactive); in [11], 25.7% (inactive); in assay [12], -13.7% (inactive); in [13], -11.1% (inactive). In addition, the inhibition of aggregation in [2] is 15.4% (inactive). In addition, the nuclei count in [2] came out at 62.4%; in assay [3] it was 91.7%. The z-score was -2.32 in [4] (setting [14]), 1.82 in assay [4] (setting [15]) and 1.99 in assay [4] (setting [16]). The fluorescence slope in assay [6] is -0.515 (inactive); in [9] it was 0.00561 (inactive). The NADPH fluorescence slope in [7] was -5.6e-05 (inactive). Moreover, in [8], the slope is 0.0059 (inactive). For the same compound, the compound was called inactive in assay [10].
